High-throughput results: PubChem BioAssay, National Center for Advancing Translational Sciences (NCATS)
NS1 function inh – blocks influenza NS1 protein function; Potency, µM (highest dose often 46.1 µM), without a hit: top-dose activity, positive = more growth; hit rate 0.4% among 270,000; AID 2326; calls by dose curve; note: potency is the fitted concentration of half-maximal effect; actives are rising curves; nearly all actives have a fitted effect of over 50% in size
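In this qHTS, NS1 from influenza A is expressed in budding yeast, where it slows growth. Cells are switched from glucose to 2% galactose medium (pH 6.0, -URA), treated with compound, and growth recovery is read at OD600.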
SARS PLpro yeast-1 – SARS-CoV PLP inhibition in yeast; S. cerevisiae expressing SARS-CoV PLpro, growth rescue; Potency, µM (titrated, usually from 32.9 µM), for the others: at the top dose activity, positive = growth rescue, actives largely listed as activators; hit rate 0.19% among 330,000; AID 485353; calls by dose curve; note: potency is the fitted concentration of half-maximal effect; 0% is about no effect; nearly all actives have a fitted effect of over 55% in size
HCV inhibitor – blocks hepatitis C virus. Huh7.5.1 HCVcc-Cre infection, luciferase reporter, 44 h. Potency, µM (top dose mostly 41.8 µM), for the others: at the top dose activity change, negative = inhibition, usual class: inhibitors. hit rate 3.4% among 340,000. AID 651820; note: potency is the fitted concentration of half-maximal effect; % is set by controls: 0 for no effect and ±100 for the full control effect
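1,000 cells/well; 4 h culture; + compound; + HCVcc-Cre (~0.5 moi); 44 h; luciferase substrate, RT 15 min; read 15 sec.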
AMA1-RON2 inh – disrupts binding of P. falciparum AMA1 to RON2; AlphaScreen AMA1-biotinylated RON2 peptide binding; Potency, µM (titrated, usually from 58.2 µM), for the others: top-dose activity change, negative = inhibition, usual class: inhibitors; hit rate 0.2% among 360,000; AID 720542;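 note: potency is the fitted concentration of half-maximal effect; 0% = vehicle wells and -100% = peptide control; nearly all actives have a fitted effect of over 45% in size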
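AMA1 (3D7) with his tag at 25 nM final met compounds first, then biotinylated RON2 peptide at 25 nM; detection used donor plus acceptor beads, 10 µg/mL apiece, read by AlphaScreen after 30 min at room temperature.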
Pf growth 48h – inhibits P. falciparum growth in the first generation, 48 h; P. falciparum luciferase growth in erythrocytes, 48 h; Potency, µM (highest dose often 28.7 µM), for the others: top-dose activity change, negative = inhibition, most hits filed as inhibitors; hit rate 5.9% among 310,000; note: potency is the fitted concentration of half-maximal effect; % is set by controls: 0 for no effect and ±100 for the full control effect
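Erythrocytes infected with P. falciparum carrying an integrated firefly luciferase reporter (2% hematocrit, 0.1% parasitemia final) were exposed to compounds in RPMI 1640 with 0.5% Albumax at 37 C, 5% CO2. Growth inhibition was scored as reduced luminescence.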
Pf growth 96h – P. falciparum growth inhibition at 96 hours; P. falciparum luciferase reporter growth, 96 h; Potency, µM (highest dose often 28.7 µM), for the others: at the highest dose activity change, negative = inhibition, most hits filed as inhibitors; hit rate 6.9% among 320,000; AID 504834; note: potency is the fitted concentration of half-maximal effect; % is set by controls: 0 for no effect and ±100 for the full control effect
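P. falciparum expressing integrated firefly luciferase, in erythrocytes at 2% hematocrit, 0.05% parasitemia, incubated with compounds 96 h at 37 C, 5% CO2. Growth inhibition read as loss of luminescence; two-generation exposure targets delayed-death apicoplast inhibitors.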
SARS PLpro yeast-2 – Rescues yeast growth by inhibiting SARS-CoV PLpro; shares compounds with SARS PLpro yeast-1; yeast expressing SARS-CoV PLpro, growth phenotype rescue; calls only; hit rate 19% among 1,000; AID 652038; call rule not given here
* = called active by the depositor; [ ] = another dose, or the depositor's remark. This is a sample that favours compounds with a hit; in the whole collection about 12% have one here. Unless noted, calls come from the whole dose curve; as a rule, active = well fitted curve in the direction sought with a large enough effect; inconclusive = small, poorly fitted or top-dose-only effect, or another doubt; inactive = no such curve, though single readings can be large; an effect the other way counts as inactive or inconclusive.

`COc1cccc(/C=N/NC(=O)c2cc(-c3cccn3C)n[nH]2)c1O` gave NS1 function inh 26%, SARS PLpro yeast-1 7.1µM*, HCV inhibitor 5µM*, AMA1-RON2 inh 14%, Pf growth 48h inconclusive, Pf growth 96h inconclusive and SARS PLpro yeast-2 inconclusive.
Screening Cc1ccc2c(c1)-c1nc3ccccc3cc1C2=NC1CCCCC1 returned NS1 function inh 4%, SARS PLpro yeast-1 inconclusive, HCV inhibitor inconclusive, AMA1-RON2 inh -9%, Pf growth 48h 130%, Pf growth 96h 53% and SARS PLpro yeast-2 inactive.
Screening C=CCNC(=S)Nc1ccc2cn[nH]c2c1 returned NS1 function inh 1%, SARS PLpro yeast-1 0%, HCV inhibitor 4%, AMA1-RON2 inh 2%, Pf growth 48h 0% and Pf growth 96h 25%.
`COc1ccc(C(=O)CC(=O)C(=O)NCCc2cccc(C)c2)cc1` gave NS1 function inh 8%, SARS PLpro yeast-1 20µM*, HCV inhibitor -3%, AMA1-RON2 inh 5%, Pf growth 48h -8%, Pf growth 96h 12% and SARS PLpro yeast-2 active.
`Cc1cc(C(=O)N/N=C/c2cc([N+](=O)[O-])ccc2O)c2ccccc2n1` gave NS1 function inh 5%, SARS PLpro yeast-1 3.2µM*, HCV inhibitor inconclusive, AMA1-RON2 inh inconclusive, Pf growth 48h 9.3µM*, Pf growth 96h inconclusive and SARS PLpro yeast-2 inactive.
`O=C(c1ccccc1)N1CCN(C(=O)N2CCOCC2)CC1` gave NS1 function inh 7%, SARS PLpro yeast-1 inconclusive, HCV inhibitor 13%, AMA1-RON2 inh -4% and SARS PLpro yeast-2 inactive.
COc1ccccc1N(C)S(=O)(=O)c1ccc(Cl)c(C(=O)Nc2ccccc2N2CCOCC2)c1 was read as HCV inhibitor 4% and AMA1-RON2 inh -29%.
For CC(=O)NC(C)c1cc(Cl)c2cccnc2c1O (stereo unspecified) the results were SARS PLpro yeast-1 inconclusive, Pf growth 48h inconclusive, Pf growth 96h inconclusive and SARS PLpro yeast-2 inactive.
`CCCNC(=S)NCc1ccc(Cl)cc1` gave NS1 function inh -6%, SARS PLpro yeast-1 inconclusive, HCV inhibitor 14%, AMA1-RON2 inh -22%, Pf growth 48h 17%, Pf growth 96h 46% and SARS PLpro yeast-2 inactive.
Screening CN(C)CCOCCOc1ccc(Cl)cc1C(C)(C)C returned NS1 function inh -3%, SARS PLpro yeast-1 -1%, HCV inhibitor inconclusive, AMA1-RON2 inh inconclusive, Pf growth 48h inconclusive and Pf growth 96h 484%.
Screening Cc1ccc(NC(=O)C(=O)NCCOc2ccccc2Cl)cc1 returned NS1 function inh -2%, SARS PLpro yeast-1 -1%, HCV inhibitor -4%, AMA1-RON2 inh 13%, Pf growth 48h 9% and Pf growth 96h -31%.
Screening O=C1COc2ccc(S(=O)(=O)N3CCN(c4ccccc4F)CC3)cc2N1 returned NS1 function inh 2%, SARS PLpro yeast-1 -1%, HCV inhibitor inconclusive, AMA1-RON2 inh -6%, Pf growth 48h -17% and Pf growth 96h 69%.
Screening Cc1cc(-c2nn(-c3ccccc3F)cc2CN2CCCC(O)C2)c(C)s1 (stereo unspecified) returned NS1 function inh 1%, SARS PLpro yeast-1 -3%, HCV inhibitor 3%, AMA1-RON2 inh 21%, Pf growth 48h inconclusive and Pf growth 96h inconclusive.
`Cc1cccc(-n2c(O)c(/C=N/NC(=O)c3ccccc3Cl)c3ccccc3c2=O)n1` gave NS1 function inh inconclusive, SARS PLpro yeast-1 14µM*, HCV inhibitor inconclusive, AMA1-RON2 inh -26%, Pf growth 48h -7%, Pf growth 96h -1% and SARS PLpro yeast-2 inactive.
